# Measurements taken from PubChem BioAssay.
# Inconclusive results are not listed. For some assays here: Results with a measured potency or affinity are listed apart. Active and inactive are the calls of the source. Unless noted, how the calls were made is not given here.
# How the values were obtained:
# [1] = molecular target: Calcium-dependent protein kinase 1 (Plasmodium falciparum (isolate 3D7)) (UniProt P62344); experiment: PfCDPK1 kinase inhibitors, biochemical, TCAMS library (AID 1159585; cut-off not given, nearly all actives have IC50 up to about 0.98 µM;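 further: inhibitors leave more ATP so luminescence rises with inhibition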); details: recombinant PfCDPK1, Kinase-Glo ATP depletion luminescence
# Calcium-dependent protein kinase 1 (Plasmodium falciparum (isolate 3D7)), sequence (P62344 whole entry, looked up): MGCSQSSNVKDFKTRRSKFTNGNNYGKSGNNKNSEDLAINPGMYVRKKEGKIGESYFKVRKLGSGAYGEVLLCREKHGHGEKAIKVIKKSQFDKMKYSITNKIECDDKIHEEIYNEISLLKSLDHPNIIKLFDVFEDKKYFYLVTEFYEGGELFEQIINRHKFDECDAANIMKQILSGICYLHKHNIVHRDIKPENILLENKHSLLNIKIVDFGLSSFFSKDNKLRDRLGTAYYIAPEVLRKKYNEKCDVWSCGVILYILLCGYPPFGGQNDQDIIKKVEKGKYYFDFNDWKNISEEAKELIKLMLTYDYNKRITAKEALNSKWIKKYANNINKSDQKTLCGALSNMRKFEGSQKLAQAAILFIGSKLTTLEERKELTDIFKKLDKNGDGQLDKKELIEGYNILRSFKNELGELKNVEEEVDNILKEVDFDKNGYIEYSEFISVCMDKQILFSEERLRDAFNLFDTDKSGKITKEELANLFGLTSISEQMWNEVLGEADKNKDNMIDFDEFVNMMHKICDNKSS
# [2] = molecular target: Plasmodium falciparum protein kinase 6 (PK6, PF3D7_1337100) (UniProt Q8IDW1); experiment: PfPK6 kinase inhibitors, biochemical, TCAMS library (AID 1159586); details: recombinant PfPK6, Kinase-Glo ATP depletion luminescence
# Plasmodium falciparum protein kinase 6 (PK6, PF3D7_1337100), sequence (Q8IDW1 1-305): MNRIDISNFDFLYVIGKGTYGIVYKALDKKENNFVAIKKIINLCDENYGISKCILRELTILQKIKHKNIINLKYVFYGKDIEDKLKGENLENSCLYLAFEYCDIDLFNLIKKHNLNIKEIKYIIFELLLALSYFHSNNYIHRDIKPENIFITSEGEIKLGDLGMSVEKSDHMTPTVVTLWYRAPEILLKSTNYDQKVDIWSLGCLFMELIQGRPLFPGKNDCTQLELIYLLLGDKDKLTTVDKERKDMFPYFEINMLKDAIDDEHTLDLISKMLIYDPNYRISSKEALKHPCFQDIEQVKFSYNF
# [3] = molecular target: Protein kinase 7 (PK7), Plasmodium falciparum 3D7 (PF3D7_0213400) (UniProt Q7YTF7); experiment: inhibition of Plasmodium PK7 catalytic activity – biochemical, TCAMS antimalarial set, Kinase-Glo luminescence (AID 1159587); details: recombinant PfPK7, Kinase-Glo ATP depletion luminescence
# Protein kinase 7 (PK7), Plasmodium falciparum 3D7 (PF3D7_0213400), sequence (Q7YTF7 1-343): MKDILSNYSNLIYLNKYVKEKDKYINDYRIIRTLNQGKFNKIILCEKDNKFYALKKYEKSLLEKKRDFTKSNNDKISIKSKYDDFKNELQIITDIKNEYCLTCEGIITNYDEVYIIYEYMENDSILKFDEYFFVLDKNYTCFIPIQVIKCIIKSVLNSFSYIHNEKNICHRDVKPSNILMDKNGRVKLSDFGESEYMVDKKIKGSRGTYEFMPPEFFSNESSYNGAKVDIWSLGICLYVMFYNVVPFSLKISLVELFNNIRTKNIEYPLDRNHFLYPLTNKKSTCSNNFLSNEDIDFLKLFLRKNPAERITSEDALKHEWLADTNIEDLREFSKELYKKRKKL
# [4] = molecular target: Calcium-dependent protein kinase 4 (Plasmodium falciparum (isolate 3D7)) (UniProt Q8IBS5); experiment: PfCDPK4 kinase inhibitors, biochemical, TCAMS library (AID 1159588; cut-off not given, nearly all actives have IC50 up to about 0.91 µM); details: recombinant PfCDPK4, Kinase-Glo ATP depletion luminescence
# Calcium-dependent protein kinase 4 (Plasmodium falciparum (isolate 3D7)), sequence (Q8IBS5 whole entry, looked up): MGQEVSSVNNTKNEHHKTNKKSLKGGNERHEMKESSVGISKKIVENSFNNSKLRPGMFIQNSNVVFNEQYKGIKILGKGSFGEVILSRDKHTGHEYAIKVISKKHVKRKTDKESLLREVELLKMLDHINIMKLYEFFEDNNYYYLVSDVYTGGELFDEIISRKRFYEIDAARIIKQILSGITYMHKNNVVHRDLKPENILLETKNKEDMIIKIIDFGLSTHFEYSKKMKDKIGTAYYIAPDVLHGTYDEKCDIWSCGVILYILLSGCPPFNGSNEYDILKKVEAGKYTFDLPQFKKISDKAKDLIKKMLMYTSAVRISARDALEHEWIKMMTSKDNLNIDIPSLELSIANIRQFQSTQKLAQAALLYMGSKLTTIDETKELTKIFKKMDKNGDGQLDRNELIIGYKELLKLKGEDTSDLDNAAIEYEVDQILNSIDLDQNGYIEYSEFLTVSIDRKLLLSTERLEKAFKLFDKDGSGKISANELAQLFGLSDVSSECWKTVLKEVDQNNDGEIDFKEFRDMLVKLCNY
# [5] = molecular target: 6-phosphogluconate dehydrogenase, decarboxylating (Homo sapiens) (UniProt P52209); experiment: 6PGD enzyme inhibitors, primary screen, biochemical, human, recombinant enzyme, NADPH absorbance (AID 1159550;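 active means at least 20% inhibition of 6-phosphogluconate dehydrogenase activity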); details: recombinant 6PGD, NADPH absorbance 341 nm; at 10 µM; stronger effect = higher value
# 6-phosphogluconate dehydrogenase, decarboxylating (Homo sapiens), sequence (P52209 whole entry, looked up): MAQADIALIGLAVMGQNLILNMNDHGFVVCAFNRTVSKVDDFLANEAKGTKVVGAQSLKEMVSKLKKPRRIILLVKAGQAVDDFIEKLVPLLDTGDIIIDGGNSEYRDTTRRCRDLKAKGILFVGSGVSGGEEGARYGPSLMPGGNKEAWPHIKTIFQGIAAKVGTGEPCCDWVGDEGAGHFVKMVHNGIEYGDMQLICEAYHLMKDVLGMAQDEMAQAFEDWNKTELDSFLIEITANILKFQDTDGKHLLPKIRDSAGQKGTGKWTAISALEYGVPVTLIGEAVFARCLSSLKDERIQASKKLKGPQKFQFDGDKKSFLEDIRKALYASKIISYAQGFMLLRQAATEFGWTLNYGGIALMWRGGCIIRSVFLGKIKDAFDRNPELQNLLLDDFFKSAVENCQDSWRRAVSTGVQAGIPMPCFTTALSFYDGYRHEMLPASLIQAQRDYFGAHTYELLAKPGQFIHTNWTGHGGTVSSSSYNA
# [6] = LFS_MB_P medulloblastoma growth inhibition, cell-based, chromothripsis tumors, cisplatin or BGB combos (AID 1671449; in the data active means inhibition above about 80%;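 further: cells exposed for 96 hours; 0% = vehicle DMSO and 100% = killing by high DMSO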); details: LFS_MB_P medulloblastoma cells
# [7] = HDN33 neuroblastoma growth inhibition, cell-based, chromothripsis tumors, cisplatin or BGB combos (AID 1671450; in the data active means inhibition above about 80%;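 further: cells exposed to compound for four days; 0% = vehicle DMSO and 100% = cell killing by high DMSO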); details: HDN33 neuroblastoma cells, stronger effect = higher value
# [8] = ICB984 medulloblastoma cell growth inhibition, synergistic combos for chromothripsis tumors, cisplatin or BGB combos (AID 1671451); details: ICB984 medulloblastoma cells, drug combinations, stronger effect = higher value;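 further: cells exposed for 96 hours before readout; 0% = vehicle DMSO and 100% = killing by high DMSO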
# [9] = LFS_MB_1R medulloblastoma cell growth inhibition, synergistic combos for chromothripsis tumors, cisplatin or BGB combos (AID 1671452; in the data active means inhibition above about 80%;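 further: cells exposed for 96 hours before readout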); details: LFS_MB_1R medulloblastoma cells, stronger effect = higher value
# [10] = HTB85 osteosarcoma cell growth inhibition, synergistic combos for chromothripsis tumors, BGB or cisplatin IC20 combos (AID 1671453; in the data active means inhibition above about 80%;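 further: cells exposed for 96 hours before readout; 0% = vehicle DMSO and 100% = high DMSO killing control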); details: HTB85 osteosarcoma cells, drug combinations, stronger effect = higher value
# [11] = CRL2098 osteosarcoma cell growth inhibition, synergistic combos for chromothripsis tumors, BGB or cisplatin IC20 combos (AID 1671454; in the data active means inhibition above about 80%;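 further: cells exposed for 96 h before readout; 0% = vehicle DMSO and 100% = killing by high DMSO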); details: CRL2098 osteosarcoma cells, drug combinations, stronger effect = higher value
# [12] = HD-MB03 medulloblastoma cell growth inhibition, synergistic combos for chromothripsis tumors, BGB or cisplatin IC20 combos (AID 1671455; in the data active means inhibition above about 83%;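 further: 0% = vehicle DMSO and 100% = high DMSO as cytotoxic control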); details: HD-MB03 medulloblastoma cells, stronger effect = higher value
# [13] = UWB1.289 ovarian carcinoma cell growth inhibition, synergistic combos for chromothripsis tumors, BGB or cisplatin combos (AID 1671456; in the data active means inhibition above about 80%;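 further: cells exposed to compound for four days; 0% = vehicle DMSO and 100% = killing by high DMSO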); details: UWB1.289 ovarian carcinoma cells, stronger effect = higher value
# [14] = LFS_MB_2R medulloblastoma cell growth inhibition, synergistic combos for chromothripsis tumors, cisplatin combos (AID 1671457; in the data active means inhibition above about 80%;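 further: cells exposed to compound for four days before readout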); details: LFS_MB_2R medulloblastoma cells, stronger effect = higher value
# [15] = MDA-MB-436 breast carcinoma cell growth inhibition, synergistic combos for chromothripsis tumors, BGB or cisplatin combos (AID 1671458); details: MDA-MB-436 breast carcinoma growth inhibition, drug combinations, stronger effect = higher value;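 further: cells exposed for 96 hours; 0% = vehicle DMSO and 100% = killing by high DMSO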
# [16] = UWB1.289_BRCA1 ovarian cancer growth, cell-based, BGB or cisplatin combinations (AID 1671459; in the data active means inhibition above about 80%); details: UWB1.289 BRCA1 ovarian carcinoma, drug combinations, stronger effect = higher value
# [17] = human astrocyte viability loss, single and combined drugs, cytotoxicity control for chromothriptic childhood tumor combination screen, cell-based, BGB or cisplatin IC20 combos (AID 1671460; in the data active means inhibition above about 80%;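 further: cells exposed to compounds for 96 hours before viability readout; 0% = vehicle and 100% = killing control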); details: Human astrocytes, drug combinations, stronger effect = higher value
# [18] = growth inhibition of BT084 medulloblastoma cells, cell-based, ICGC_MB145, cisplatin and BGB IC40 combos (AID 1671461; in the data active means inhibition above about 80%;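 further: cells exposed to drugs for 96 hours; 0% = vehicle DMSO and 100% = high DMSO full killing control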); details: drug combinations, stronger effect = higher value
# [19] = growth inhibition of RCMB18 medulloblastoma cells, cell-based, cisplatin and BGB IC40 combos (AID 1671462; in the data active means inhibition above about 80%;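 further: cells exposed to compound for four days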); details: stronger effect = higher value
# [20] = growth inhibition of CRL1545 osteosarcoma cells, cell-based, cisplatin and BGB IC20 combos (AID 1671464; in the data active means inhibition above about 80%;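 further: cells exposed to compound for 96 hours before readout; 0% = vehicle DMSO and 100% = high DMSO killing control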); details: stronger effect = higher value
# [21] = molecular target: ATP-dependent translocase ABCB1 (Homo sapiens) (UniProt P08183); experiment: MDR1 (ABCB1) efflux transporter inhibition, cell-based (AID 377; in the data active means fluorescence slope change above about 50%); details: MDR1-expressing cells, fluorescent substrate accumulation slope; stronger effect = higher value; concentration not given here
# ATP-dependent translocase ABCB1 (Homo sapiens), sequence (P08183 whole entry, looked up): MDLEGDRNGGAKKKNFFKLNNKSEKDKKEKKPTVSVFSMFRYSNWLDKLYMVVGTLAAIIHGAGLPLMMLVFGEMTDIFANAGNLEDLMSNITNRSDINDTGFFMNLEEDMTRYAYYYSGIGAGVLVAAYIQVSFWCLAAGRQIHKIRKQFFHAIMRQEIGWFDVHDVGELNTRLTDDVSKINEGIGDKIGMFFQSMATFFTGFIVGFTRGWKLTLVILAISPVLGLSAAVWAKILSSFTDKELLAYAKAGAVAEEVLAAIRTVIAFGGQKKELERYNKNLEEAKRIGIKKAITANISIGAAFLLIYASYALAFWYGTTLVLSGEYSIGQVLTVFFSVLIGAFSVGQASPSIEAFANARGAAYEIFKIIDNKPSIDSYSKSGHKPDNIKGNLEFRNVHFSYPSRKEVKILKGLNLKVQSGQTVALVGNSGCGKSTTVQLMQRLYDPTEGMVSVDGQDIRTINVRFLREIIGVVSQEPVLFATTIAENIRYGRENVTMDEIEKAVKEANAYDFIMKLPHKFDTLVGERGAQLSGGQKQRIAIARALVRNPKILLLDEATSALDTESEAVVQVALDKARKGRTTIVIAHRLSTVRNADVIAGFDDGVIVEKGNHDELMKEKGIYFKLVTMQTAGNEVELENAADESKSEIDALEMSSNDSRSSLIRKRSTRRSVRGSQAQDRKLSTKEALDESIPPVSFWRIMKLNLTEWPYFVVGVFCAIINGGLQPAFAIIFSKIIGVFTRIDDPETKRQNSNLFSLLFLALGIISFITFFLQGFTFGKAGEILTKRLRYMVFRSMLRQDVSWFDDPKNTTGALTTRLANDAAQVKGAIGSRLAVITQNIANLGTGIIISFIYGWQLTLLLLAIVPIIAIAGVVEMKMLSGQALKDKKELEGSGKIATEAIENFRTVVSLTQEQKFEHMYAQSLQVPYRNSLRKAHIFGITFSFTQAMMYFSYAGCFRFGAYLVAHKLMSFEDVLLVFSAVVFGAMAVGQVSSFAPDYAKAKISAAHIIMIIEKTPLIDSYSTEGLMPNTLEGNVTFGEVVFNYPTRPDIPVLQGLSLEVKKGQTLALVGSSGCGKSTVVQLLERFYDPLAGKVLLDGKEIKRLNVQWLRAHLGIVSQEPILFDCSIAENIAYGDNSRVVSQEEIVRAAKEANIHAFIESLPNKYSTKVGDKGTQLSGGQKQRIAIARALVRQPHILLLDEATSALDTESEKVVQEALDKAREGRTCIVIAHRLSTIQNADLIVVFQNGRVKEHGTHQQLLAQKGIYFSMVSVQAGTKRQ
# [22] = measured here: combination with BGB IC40, at 0.05 µM
# [23] = measured here: with BGB IC20 combination, at 0.5 µM
# [24] = measured here: with cisplatin IC20 combination, at 0.5 µM
# [25] = measured here: combination with cisplatin, at 0.5 µM
# [26] = measured here: combination with cisplatin, at 5 µM
compound,measurement,setting,value
Oc1c(/C=N/n2cnnc2)sc2ccccc12,outcome,[1],inactive
same,outcome,[2],inactive
same,outcome,[3],inactive
same,outcome,[4],inactive
CN(C)c1nc(NCc2ccccc2)nc(N/N=C/c2cc([N+](=O)[O-])ccc2O)n1,outcome,[1],inactive
same,outcome,[2],inactive
same,outcome,[3],inactive
same,outcome,[4],inactive
CCC[C@@H]([C@H](CC1CCCCC1)C(=O)N[C@H](C(=O)Nc1ccccn1)[C@H](C)CC)N(O)C=O,outcome,[1],inactive
same,outcome,[2],inactive
same,outcome,[3],inactive
same,outcome,[4],inactive
CCN(CC)CCCN=c1ccn(O)c2cc3ccccc3cc12,outcome,[1],inactive
same,outcome,[2],inactive
same,outcome,[3],inactive
same,outcome,[4],inactive
Oc1cccc(-c2nc(-c3ccc4oc5ccc(-c6nc(-c7cccc(O)c7)[nH]c6-c6ccccc6)cc5c4c3)c(-c3ccccc3)[nH]2)c1,outcome,[1],inactive
same,outcome,[2],inactive
same,outcome,[3],inactive
same,outcome,[4],inactive
Nc1ccc(-c2nc3cc(C4=N[C@@H]5CCCC[C@@H]5N4)ccc3o2)cc1[N+](=O)[O-],outcome,[1],inactive
same,outcome,[2],inactive
same,outcome,[3],inactive
same,outcome,[4],inactive
COc1ccc(C2=[N+]([O-])c3ccccc3C2=O)cc1,outcome,[1],inactive
same,outcome,[2],inactive
same,outcome,[3],inactive
same,outcome,[4],inactive
O=[N+]([O-])c1ccc(/C=N/O)nc1,outcome,[1],inactive
same,outcome,[2],inactive
same,outcome,[3],inactive
same,outcome,[4],inactive
COc1ccc(N=[N+]([O-])c2ccccc2[N+]([O-])=Nc2ccc(OC)cc2)cc1,outcome,[1],inactive
same,outcome,[2],inactive
same,outcome,[3],inactive
same,outcome,[4],inactive
CCCC[C@H](C(=O)NCc1ccccc1C(F)(F)F)N1C(=O)CCC1C(=O)Nc1ccc([N+](=O)[O-])cc1 (stereo partly drawn),outcome,[1],inactive
same,outcome,[2],inactive
same,outcome,[3],inactive
same,outcome,[4],inactive
CCCCCC(C)C(C)c1cc(O)c2c(c1)OC(C)(C)C=C2c1cc[n+]([O-])cc1 (stereo not drawn),outcome,[1],inactive
same,outcome,[2],inactive
same,outcome,[3],inactive
same,outcome,[4],inactive
O=C(N/N=C/c1nc2ccccc2[nH]1)c1cccc([N+](=O)[O-])c1,outcome,[1],inactive
same,outcome,[2],inactive
same,outcome,[3],inactive
same,outcome,[4],inactive
CCCCCC(C)C(C)c1cc(O)c2c(c1)OC(C)(C)C/C2=C\c1ccncc1 (stereo not drawn),outcome,[1],inactive
same,outcome,[2],inactive
same,outcome,[3],inactive
same,outcome,[4],inactive
Oc1cccc(-c2nc(-c3cccc(I)c3)c(-c3ccc(-c4[nH]c(-c5cccc(O)c5)nc4-c4cccc(I)c4)cc3)[nH]2)c1,outcome,[1],inactive
same,outcome,[2],inactive
same,outcome,[3],inactive
same,outcome,[4],inactive
CC1(C(=O)O)CCC2(C)CCC3(C)C(=CC(=O)C4C5(C)CCC(OC(=O)CCC(=O)O)C(C)(C)C5CCC43C)C2C1 (stereo not drawn),inhibition,[5],6.14% (inactive)
same,inhibition,"[6]; at 0.5 µM, stronger effect = higher value",-21.3% (inactive)
same,inhibition,"[6]; measured here: combination with BGB IC20, at 0.005 µM",-7.44%
same,inhibition,"[6]; measured here: combination with BGB IC40, at 0.005 µM",-24.5%
same,inhibition,[6]; [22],-6.64%
same,inhibition,"[6]; measured here: combination with cisplatin, at 0.5 µM, stronger effect = higher value",-25.4%
same,inhibition,"[6]; measured here: combination with cisplatin, at 5 µM, stronger effect = higher value",6.61%
same,inhibition,"[7]; BGB combo, at 5 µM",-10.4%
same,inhibition,[7]; at 0.5 µM,-10.5% (inactive)
same,inhibition,"[7]; cisplatin combo, at 5 µM",-11.2%
same,inhibition,[7]; [23],-1.57%
same,inhibition,[7]; [24],-3.76%
same,inhibition,"[7]; single agent, at 5 µM",0.047%
same,inhibition,"[8]; BGB IC20 combo, at 0.005 µM",-6.54%
same,inhibition,"[8]; BGB IC40 combo, at 0.005 µM",-25.3%
same,inhibition,"[8]; BGB IC40 combo, at 0.05 µM",3.64%
same,inhibition,[8]; at 0.5 µM,-16.5% (inactive)
same,inhibition,"[8]; cisplatin combo, at 0.05 µM",3.64%
same,inhibition,"[8]; cisplatin combo, at 0.5 µM",-24%
same,inhibition,"[8]; cisplatin combo, at 5 µM",-37.6%
same,inhibition,"[8]; measured here: 5 uM single agent, at 5 µM",-21.7%
same,inhibition,[9]; at 0.5 µM,-0.8% (inactive)
same,inhibition,[9]; [22],-15.6%
same,inhibition,[9]; [25],21.2%
same,inhibition,[9]; [26],-0.5%
same,inhibition,[10]; at 0.5 µM,-18% (inactive)
same,inhibition,"[10]; measured here: with BGB IC20, at 0.5 µM",-38.9%
same,inhibition,"[10]; measured here: with BGB IC20, at 5 µM",-13.2%
same,inhibition,"[10]; measured here: with cisplatin IC20, at 0.5 µM",-4%
same,inhibition,"[10]; measured here: with cisplatin IC20, at 5 µM",-11%
same,inhibition,"[10]; single agent, at 5 µM",-22.6%
same,inhibition,[11]; at 0.5 µM,-75% (inactive)
same,inhibition,"[11]; measured here: combination with BGB at IC20, at 0.5 µM",-54.3%
same,inhibition,"[11]; measured here: combination with cisplatin at IC20, at 0.5 µM",-113%
same,inhibition,[12]; at 0.5 µM,0.23% (inactive)
same,inhibition,"[12]; measured here: combo with BGB at IC20, at 0.5 µM",-6.04%
same,inhibition,"[12]; measured here: combo with cisplatin at IC20, at 0.5 µM",5.01%
same,inhibition,[13]; at 0.5 µM,-3.45% (inactive)
same,inhibition,"[13]; measured here: inhibition with BGB combination, at 0.05 µM",-24.1%
same,inhibition,"[13]; measured here: inhibition with cisplatin combination, at 0.05 µM",-15.6%
same,inhibition,[14]; at 0.5 µM,-24.3% (inactive)
same,inhibition,[14]; [25],-26.3%
same,inhibition,[14]; [26],-19.2%
same,inhibition,[15]; at 0.5 µM,-23.5% (inactive)
same,inhibition,"[15]; measured here: BGB combination, at 0.5 µM",-21%
same,inhibition,"[15]; measured here: BGB combination, at 5 µM",-30.2%
same,inhibition,"[15]; measured here: cisplatin combination, at 0.5 µM",-40.5%
same,inhibition,"[15]; measured here: cisplatin combination, at 5 µM",-24%
same,inhibition,"[16]; BGB combination, concentration series, at 5 µM",-13.7%
same,inhibition,[16]; at 0.5 µM,-12.8% (inactive)
same,inhibition,"[16]; cisplatin combination, concentration series, at 5 µM",3.23%
same,inhibition,[17]; at 0.5 µM,-10.9% (inactive)
same,inhibition,"[17]; measured here: combo with BGB IC20, at 0.5 µM",-14.8%
same,inhibition,"[17]; measured here: combo with cisplatin IC20, at 0.5 µM",-13.4%
same,inhibition,[18]; at 0.5 µM,-17.1% (inactive)
same,inhibition,"[18]; cisplatin combination, at 0.5 µM",5.31%
same,inhibition,"[18]; cisplatin combination, at 5 µM",-38.2%
same,inhibition,"[18]; measured here: BGB IC40 combination 0.05 uM, at 0.05 µM",-1.75%
same,inhibition,"[18]; single agent, at 5 µM",-40.2%
same,inhibition,[19]; at 0.5 µM,-19.6% (inactive)
same,inhibition,"[19]; cisplatin combo, at 5 µM",13.2%
same,inhibition,"[19]; measured here: BGB IC40 combination, at 0.05 µM",-21.9%
same,inhibition,[19]; [25],-3.15%
same,inhibition,"[19]; single agent, at 5 µM",-16.1%
same,inhibition,[20]; at 0.5 µM,-42.7% (inactive)
same,inhibition,[20]; [23],-46.3%
same,inhibition,[20]; [24],-40.9%
same,inhibition,"[20]; single agent, at 0.05 µM",5.52%
same,inhibition,"[20]; single agent, at 5 µM",7.12%
CC[C@H](C)[C@H](NC(=O)[C@@H](CC1CCCCC1)[C@H](CC)N(O)C=O)C(=O)Nc1ccccn1,outcome,[1],inactive
same,outcome,[2],inactive
same,outcome,[3],inactive
same,outcome,[4],inactive
CO[C@@H]1[C@@H](OC2OC(C)C(OC3CC(C)(O)C(O)C(C)O3)C(N(C)C)C2O)[C@@H](CC=O)C[C@@H](C)[C@@H](OC2CCC(N(C)C)C(C)O2)/C=C/C=C/C[C@@H](C)OC(=O)C[C@H]1O (stereo partly drawn),fluorescence slope change,[21],23.5% (inactive)
same,inhibition,[5],5.19% (inactive)
CCC[C@@H]([C@H](CC(C)C)C(=O)N[C@@H](CCCN=C(N)NS(C)(=O)=O)C(=O)Nc1nccs1)N(O)C=O,outcome,[1],inactive
same,outcome,[2],inactive
same,outcome,[3],inactive
same,outcome,[4],inactive
COc1ccc(Nc2nc(N/N=C/c3cc(Br)c(O)cc3O)nc(Nc3ccc([N+](=O)[O-])cc3)n2)cc1,outcome,[1],inactive
same,outcome,[2],inactive
same,outcome,[3],inactive
same,outcome,[4],inactive
CCCO[C@H](C(=O)OC)[C@H](CC1Cc2ccccc2C1)C(=O)NCCC1=CCCCC1,outcome,[1],inactive
same,outcome,[2],inactive
same,outcome,[3],inactive
same,outcome,[4],inactive
